The values below come from PubChem BioAssay (Tox21).

Unmarked numbers belong to inactive results. Records with an inconclusive call do not appear. Calls of active or inactive are those of the source. Unless noted, calls come from the whole dose curve; as a rule, active = well fitted curve in the direction sought with a large enough effect in the repeat runs; inconclusive = weak or mixed curves; inactive = no such curve, though single readings can be large; an effect the other way counts as inactive or inconclusive.

The target in experiment [1] is Acetylcholinesterase (Homo sapiens) (UniProt P22303). The experiment can be described thus: Acetylcholinesterase (AChE) small molecule antagonists: enzyme-based qHTS assay (AID 1347397; calls by dose curve; note: nearly all actives have a fitted effect of over 55% in size). As to conditions: Potency: AChE enzyme activity inhibition. An outline of the steps:
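rhAChE 50 mU/mL (dispensed) + cpd or DMSO, 30 min RT; add DTNB/acetylthiocholine cocktail, 10 min RT; colorimetric thiocholine readout. qHTS, 1536-well format.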

Experiment [2] shares this target. The experiment can be described thus: Acetylcholinesterase (AChE) small molecule antagonists: fluorescence cell-based qHTS assay (AID 1347398; calls by dose curve; note: nearly all actives have a fitted effect of over 50% in size). Conditions: Potency: AChE activity. An outline of the steps: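 Read-out is Thiolite Green fluorescence at Ex/Em = 490/520 nm, formed by reaction with thiocholine released when cellular AChE in SH-SY5Y cells hydrolyzes acetylthiocholine. Compounds were preincubated 30 min at 37 C before substrate.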
On the technique in general: In qHTS, concentration-response curves come from the screen itself.

Experiment [3] shares this target. The experiment can be described thus: Acetylcholinesterase (AChE) small molecule antagonists: enzyme-based qHTS assay with human liver microsomes (AID 1347399; calls by dose curve; note: nearly all actives have a fitted effect of over 60% in size). Conditions: Potency: qHTS inhibition. An outline of the steps:
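Recombinant human AChE (50 mU/mL in the enzyme mix) and human liver microsomes (0.25 mg/mL final) were preincubated with compound and NADPH (0.25 mg/mL final) for 30 min at 37 C. Acetylthiocholine/DTNB was then added; thiocholine was read colorimetrically after 10 min at room temperature.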

In experiment [4] the target is Cytochrome P450 2D6 (Homo sapiens) (UniProt P10635). As to the kind of experiment: Cytochrome P450 Family 2 Subfamily D Member 6 (CYP2D6) small molecule antagonists: luciferase reporter qHTS assay (AID 1671196). Note: nearly all actives have a fitted effect of over 50% in size. An outline of the steps: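 CYP2D6 enzyme–substrate mix was held with compound for 10 min at room temperature, then NADPH regeneration solution was added and the reaction ran 1 h at room temperature. Luciferin product was detected by luminescence after 20 min with detection reagent.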
Sequence of Cytochrome P450 2D6 (Homo sapiens) (P10635 whole entry, looked up): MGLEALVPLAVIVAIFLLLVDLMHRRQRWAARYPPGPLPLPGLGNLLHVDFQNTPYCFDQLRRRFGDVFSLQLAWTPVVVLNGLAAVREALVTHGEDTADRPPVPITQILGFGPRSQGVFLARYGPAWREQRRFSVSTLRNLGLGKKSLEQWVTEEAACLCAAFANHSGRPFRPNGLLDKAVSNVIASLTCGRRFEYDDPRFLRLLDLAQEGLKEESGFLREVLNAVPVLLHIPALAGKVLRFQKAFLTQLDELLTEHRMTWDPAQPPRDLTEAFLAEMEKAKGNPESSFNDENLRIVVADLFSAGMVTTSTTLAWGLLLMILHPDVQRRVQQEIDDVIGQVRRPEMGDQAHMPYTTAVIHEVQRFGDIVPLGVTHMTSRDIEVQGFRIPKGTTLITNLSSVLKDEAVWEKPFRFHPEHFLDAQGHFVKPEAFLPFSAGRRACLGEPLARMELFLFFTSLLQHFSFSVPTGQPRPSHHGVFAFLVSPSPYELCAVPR
A general note: A reporter such as luciferase makes a cellular process visible.

Experiment [5] concerns the target Cytochrome P450 2C19 (Homo sapiens) (UniProt P33261). The experiment can be described thus: Cytochrome P450 Family 2 Subfamily C Member 19 (CYP2C19) small molecule antagonists: luciferase reporter qHTS assay (AID 1671197). Note: nearly all actives have a fitted effect of over 65% in size. In outline: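 Luminescent readout of CYP2C19 activity: luciferin product detected 20 min after adding detection reagent. Before that, compound and enzyme-substrate mix preincubated 10 min at room temperature; NADPH-regenerating system started a 1 h, 37C reaction. Ketoconazole as positive control.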

For experiment [6], the target named is Cytochrome P450 2C9 (Homo sapiens) (UniProt P11712). The experiment can be described thus: Cytochrome P450 Family 2 Subfamily C Member 9 (CYP2C9) small molecule antagonists: luciferase reporter qHTS assay (AID 1671198). Note: nearly all actives have a fitted effect of over 50% in size. In outline:
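Enzyme-substrate mix preincubated with compound 10 min at room temperature; reaction started with NADPH regeneration solution, 1 h 37C. Luminescent luciferin product read after 20 min detection reagent.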

For experiment [7], the target named is Cytochrome P450 1A2 (Homo sapiens) (UniProt P05177). The experiment can be described thus: Cytochrome P450 Family 1 Subfamily A Member 2 (CYP1A2) small molecule antagonists: luciferase reporter qHTS assay (AID 1671199). Note: nearly all actives have a fitted effect of over 50% in size. In outline:
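Human CYP1A2 activity measured with a P450-Glo proluciferin substrate; compounds in DMSO preincubated 10 min at room temperature with enzyme-substrate mix, then NADPH regeneration system added for 1 h. Luciferin detection reagent, 20 min, luminescence read.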

Experiment [8] concerns the target Voltage-gated inwardly rectifying potassium channel KCNH2 (Homo sapiens) (UniProt Q12809). The experiment can be described thus: Human Ether-a-go-go-Related Gene (hERG) channel small molecule antagonists: fluorescence cell-based qHTS assay (AID 1671200). Note: nearly all actives have a fitted effect of over 50% in size. In outline: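 Fluorescence at 540 nm emission (480 nm excitation) was recorded kinetically for 2 min at 1-second intervals once the thallium-containing stimulus reached cells previously loaded with FluxOR II dye.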
On the technique in general: hERG is a cardiac potassium channel; its block is linked to QT prolongation.

For experiment [9], the target named is Cytochrome P450 3A4 (Homo sapiens) (UniProt P08684). As to the kind of experiment: Cytochrome P450 Family 3 Subfamily A Member 4 (CYP3A4) small molecule antagonists: luciferase reporter qHTS assay (AID 1671201). Note: nearly all actives have a fitted effect of over 50% in size. In outline: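 qHTS, 1536-well. CYP3A4 + proluciferin substrate, cpd 10 min RT → NADPH regen 1 h RT → detection reagent 20 min → luminescence (RLU). Ketoconazole positive control.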
Sequence of Cytochrome P450 3A4 (Homo sapiens) (P08684 whole entry, looked up): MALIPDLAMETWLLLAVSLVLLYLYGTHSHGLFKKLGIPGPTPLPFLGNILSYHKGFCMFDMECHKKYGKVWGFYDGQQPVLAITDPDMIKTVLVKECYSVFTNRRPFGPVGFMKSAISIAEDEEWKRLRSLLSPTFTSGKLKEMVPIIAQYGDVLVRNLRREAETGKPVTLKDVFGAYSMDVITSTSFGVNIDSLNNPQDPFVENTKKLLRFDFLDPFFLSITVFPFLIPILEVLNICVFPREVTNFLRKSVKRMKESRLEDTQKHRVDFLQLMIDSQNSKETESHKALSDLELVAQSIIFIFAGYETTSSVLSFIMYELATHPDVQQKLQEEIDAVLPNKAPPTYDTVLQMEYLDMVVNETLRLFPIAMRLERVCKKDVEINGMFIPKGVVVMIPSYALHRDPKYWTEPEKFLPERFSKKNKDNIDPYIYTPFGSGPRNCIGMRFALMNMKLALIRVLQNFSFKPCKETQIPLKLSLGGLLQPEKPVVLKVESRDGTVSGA
Potency is the fitted concentration of half-maximal effect.

Sequence of Acetylcholinesterase (Homo sapiens) (P22303 whole entry, looked up): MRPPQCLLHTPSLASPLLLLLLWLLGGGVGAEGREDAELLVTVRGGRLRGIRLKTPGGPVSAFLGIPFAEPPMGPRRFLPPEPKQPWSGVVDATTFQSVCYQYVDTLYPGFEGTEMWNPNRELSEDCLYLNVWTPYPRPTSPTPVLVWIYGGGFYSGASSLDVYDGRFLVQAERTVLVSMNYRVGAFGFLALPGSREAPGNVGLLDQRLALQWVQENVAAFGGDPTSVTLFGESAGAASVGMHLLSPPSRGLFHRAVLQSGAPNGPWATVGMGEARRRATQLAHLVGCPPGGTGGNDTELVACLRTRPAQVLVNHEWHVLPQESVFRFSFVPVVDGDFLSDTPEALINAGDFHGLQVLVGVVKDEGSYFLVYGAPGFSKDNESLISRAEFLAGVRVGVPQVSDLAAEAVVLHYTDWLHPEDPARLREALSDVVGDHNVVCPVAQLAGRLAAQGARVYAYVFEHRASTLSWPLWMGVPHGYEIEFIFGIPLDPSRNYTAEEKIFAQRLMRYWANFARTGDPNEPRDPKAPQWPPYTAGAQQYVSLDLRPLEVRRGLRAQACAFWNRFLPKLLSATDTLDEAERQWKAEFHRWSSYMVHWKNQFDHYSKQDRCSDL
Sequence of Cytochrome P450 1A2 (Homo sapiens) (P05177 whole entry, looked up): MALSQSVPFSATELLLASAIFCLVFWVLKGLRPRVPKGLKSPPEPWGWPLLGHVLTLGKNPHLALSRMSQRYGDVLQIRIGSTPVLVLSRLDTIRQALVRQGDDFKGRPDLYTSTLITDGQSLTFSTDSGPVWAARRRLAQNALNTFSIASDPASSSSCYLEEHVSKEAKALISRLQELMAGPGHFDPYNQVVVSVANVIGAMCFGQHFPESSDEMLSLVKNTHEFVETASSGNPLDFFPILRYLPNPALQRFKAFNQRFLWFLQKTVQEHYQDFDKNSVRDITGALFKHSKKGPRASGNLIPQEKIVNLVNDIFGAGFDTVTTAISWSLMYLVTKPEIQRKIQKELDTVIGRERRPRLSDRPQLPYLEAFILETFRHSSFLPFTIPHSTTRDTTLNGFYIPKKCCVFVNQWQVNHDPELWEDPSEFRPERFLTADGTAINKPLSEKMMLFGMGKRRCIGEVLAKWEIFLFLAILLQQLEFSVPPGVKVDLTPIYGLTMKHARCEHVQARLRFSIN
Sequence of Cytochrome P450 2C19 (Homo sapiens) (P33261 whole entry, looked up): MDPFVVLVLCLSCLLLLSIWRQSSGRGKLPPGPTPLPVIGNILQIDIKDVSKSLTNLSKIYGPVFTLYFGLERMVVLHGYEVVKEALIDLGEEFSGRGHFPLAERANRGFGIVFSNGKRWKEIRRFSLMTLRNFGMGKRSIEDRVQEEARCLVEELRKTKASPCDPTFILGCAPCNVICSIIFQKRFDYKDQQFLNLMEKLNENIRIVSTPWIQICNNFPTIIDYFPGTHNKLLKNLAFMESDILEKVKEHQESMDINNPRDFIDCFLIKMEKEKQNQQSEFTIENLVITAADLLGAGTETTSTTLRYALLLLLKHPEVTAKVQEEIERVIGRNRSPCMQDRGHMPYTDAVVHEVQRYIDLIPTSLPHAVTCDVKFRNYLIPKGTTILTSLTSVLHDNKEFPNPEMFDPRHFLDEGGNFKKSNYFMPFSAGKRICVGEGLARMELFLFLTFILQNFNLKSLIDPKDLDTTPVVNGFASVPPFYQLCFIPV
Sequence of Voltage-gated inwardly rectifying potassium channel KCNH2 (Homo sapiens) (Q12809 whole entry, looked up): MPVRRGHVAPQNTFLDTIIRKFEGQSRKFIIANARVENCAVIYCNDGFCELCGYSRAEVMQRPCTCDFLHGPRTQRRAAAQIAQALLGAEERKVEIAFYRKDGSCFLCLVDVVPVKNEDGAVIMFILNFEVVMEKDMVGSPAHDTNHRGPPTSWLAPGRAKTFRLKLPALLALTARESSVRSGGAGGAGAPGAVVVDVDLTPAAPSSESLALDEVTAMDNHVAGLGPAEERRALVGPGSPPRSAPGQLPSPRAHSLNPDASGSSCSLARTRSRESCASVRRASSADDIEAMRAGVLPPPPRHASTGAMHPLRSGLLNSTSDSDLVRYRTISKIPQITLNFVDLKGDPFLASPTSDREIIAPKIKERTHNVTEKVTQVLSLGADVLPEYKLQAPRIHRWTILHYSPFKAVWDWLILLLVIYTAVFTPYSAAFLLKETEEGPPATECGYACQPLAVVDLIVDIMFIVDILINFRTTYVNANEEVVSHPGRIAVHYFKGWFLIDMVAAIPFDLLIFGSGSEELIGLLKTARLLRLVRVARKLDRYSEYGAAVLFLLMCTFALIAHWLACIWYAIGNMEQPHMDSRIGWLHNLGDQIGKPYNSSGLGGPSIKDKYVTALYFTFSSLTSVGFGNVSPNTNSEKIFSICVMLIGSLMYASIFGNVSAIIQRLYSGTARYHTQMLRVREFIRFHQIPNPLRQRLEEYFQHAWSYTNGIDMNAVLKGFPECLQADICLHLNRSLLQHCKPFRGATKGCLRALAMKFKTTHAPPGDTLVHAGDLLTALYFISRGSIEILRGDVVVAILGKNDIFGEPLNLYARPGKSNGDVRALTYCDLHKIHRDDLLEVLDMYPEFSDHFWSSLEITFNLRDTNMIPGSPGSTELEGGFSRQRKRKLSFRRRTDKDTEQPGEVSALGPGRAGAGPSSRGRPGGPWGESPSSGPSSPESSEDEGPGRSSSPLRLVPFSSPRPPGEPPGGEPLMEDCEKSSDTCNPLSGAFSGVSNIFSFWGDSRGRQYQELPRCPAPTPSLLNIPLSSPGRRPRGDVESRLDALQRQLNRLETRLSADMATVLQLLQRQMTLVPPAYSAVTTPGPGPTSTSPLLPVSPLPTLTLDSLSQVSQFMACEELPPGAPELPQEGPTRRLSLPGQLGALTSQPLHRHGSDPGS
Sequence of Cytochrome P450 2C9 (Homo sapiens) (P11712 whole entry, looked up): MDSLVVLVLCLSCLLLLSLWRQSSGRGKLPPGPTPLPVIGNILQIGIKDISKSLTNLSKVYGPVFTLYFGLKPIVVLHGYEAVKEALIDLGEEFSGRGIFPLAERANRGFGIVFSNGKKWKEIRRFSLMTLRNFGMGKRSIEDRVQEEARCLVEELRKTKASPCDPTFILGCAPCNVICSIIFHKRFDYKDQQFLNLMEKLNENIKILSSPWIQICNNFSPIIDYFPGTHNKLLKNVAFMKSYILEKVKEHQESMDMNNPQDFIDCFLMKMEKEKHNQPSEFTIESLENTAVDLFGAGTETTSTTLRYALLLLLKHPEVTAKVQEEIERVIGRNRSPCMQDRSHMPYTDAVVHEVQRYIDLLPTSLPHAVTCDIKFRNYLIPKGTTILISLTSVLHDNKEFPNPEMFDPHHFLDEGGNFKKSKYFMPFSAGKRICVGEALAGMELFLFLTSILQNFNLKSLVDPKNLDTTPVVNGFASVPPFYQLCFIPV

Turning to `CCC(=O)c1ccccc1`, the Potency result in experiment [1], in experiment [2], in experiment [3], in experiment [4], in experiment [5] and in experiment [6] was “inactive” in each case. For the same compound, the Potency result in [7], in experiment [8] and in experiment [9] was “inactive” throughout.

For the compound `CC1COC2(c3ccccc3Cl)c3cc(Cl)ccc3NC(=O)CN12` (stereo not drawn), the Potency result in [1], in experiment [2], in experiment [3] and in experiment [7] was “inactive” throughout. The Potency in [4] was 15.5 µM (active); in experiment [5], 4.36 µM (active); in experiment [6], 27.5 µM (active).

As to `O=C1OC(CCN2CCCCC2)OC1(c1ccccc1)c1ccccc1` (stereo not drawn), the Potency result in experiment [1], in experiment [2] and in [3] was “inactive” each time. The values for the Potency in experiment [4], in experiment [5] and in experiment [6] were 0.871 µM (active), 38.9 µM (active) and 15.5 µM (active), respectively.

Take `Cc1ncsc1CCCl`: the Potency entry in experiment [1], in experiment [2], in experiment [3], in experiment [4], in [5] and in [6] was “inactive” each time. For the same compound, the Potency entry in experiment [7], in experiment [8] and in experiment [9] was “inactive” in each case.

Turning to `CCOP(=S)(OCC)SCSP(=S)(OCC)OCC`, the Potency in experiment [1] is 63.3 µM (active); in [2], 35.6 µM (active); in experiment [3] it was 17.8 µM (active); in [4] it was 35.6 µM (active); in [5], 0.399 µM (active); in [6], 0.796 µM (active). Further, the figures for the Potency in [7] and in experiment [9] were 15.9 µM (active) and 1.26 µM (active), respectively. In addition, in experiment [8], the Potency entry is “inactive”.

With `O=[N+]([O-])c1cc(Cl)c(Cl)c(Cl)c1`, the Potency entry in [1], in [2], in experiment [3], in experiment [4], in [5] and in [6] was “inactive” each time. The Potency entry in experiment [8] and in experiment [9] was “inactive” throughout. The Potency in experiment [7] is 11.1 µM (active).

Consider `CCOP(=S)(OCC)Oc1ncn(-c2ccccc2)n1`, for which the Potency in [1] was 71 µM (active); in experiment [2], 35.6 µM (active); in [3] it was 3.17 µM (active); in [5] it was 1 µM (active); in experiment [6], 0.502 µM (active); in experiment [7], 1.78 µM (active). Besides, the Potency in [9] was 2.52 µM (active). Also, the Potency entry in experiment [4] and in experiment [8] was “inactive” throughout.

In the case of `C=CCC1=C(C)[C@@H](OC(=O)[C@@H]2[C@@H](C=C(C)C)C2(C)C)CC1=O`, the Potency entry in experiment [1], in [2] and in experiment [3] was “inactive” each time. For the same compound, the Potency in [4] is 35.6 µM (active); in experiment [5], 6.33 µM (active); in experiment [6], 12.6 µM (active); in [7], 28.3 µM (active); in [8], 21.9 µM (active).

Turning to `O=C(NCO)NCO`, the Potency entry in experiment [1], in [2], in experiment [3], in experiment [4], in [5] and in [6] was “inactive” each time. Moreover, the Potency entry in experiment [7], in experiment [8] and in experiment [9] was “inactive” throughout.

Turning to `O=C1OC(=O)C2C1C1(Cl)C(Cl)=C(Cl)C2(Cl)C1(Cl)Cl` (stereo not drawn), the Potency result in experiment [1], in experiment [2], in experiment [3], in experiment [4], in experiment [5] and in [6] was “inactive” throughout. For the same compound, the Potency result in experiment [7], in [8] and in experiment [9] was “inactive” in each case.

`CCCSC(=O)N(CCC)CCC`: the Potency entry in experiment [1], in experiment [2], in [3], in experiment [4], in [5] and in experiment [6] was “inactive” in each case. The Potency entry in experiment [7], in experiment [8] and in experiment [9] was “inactive” throughout.

As to `CCCSC(=O)Cl`, the Potency result in experiment [1], in experiment [2], in experiment [3], in experiment [4], in experiment [5] and in [6] was “inactive” throughout. Besides, the Potency result in experiment [7], in experiment [8] and in [9] was “inactive” in each case.

For `ClC(Cl)Br`, the Potency entry in experiment [1], in experiment [2], in experiment [3], in experiment [4], in experiment [5] and in [6] was “inactive” in each case. The Potency result in experiment [7], in experiment [8] and in [9] was “inactive” in each case.

Regarding `CCCCCCI`, the Potency entry in experiment [1], in experiment [2], in [3], in [4], in experiment [5] and in [6] was “inactive” throughout. In addition, the Potency result in [7], in experiment [8] and in experiment [9] was “inactive” in each case.

With `CSc1nc(N=[N+]=[N-])nc(NC(C)C)n1`, the Potency result in [1], in [2], in experiment [3], in experiment [4], in experiment [8] and in [9] was “inactive” throughout. Also, the Potency was 71 µM (active) in experiment [5], 79.6 µM (active) in experiment [6] and 28.3 µM (active) in [7].

`CCN(CC)CCOC(=O)C(C)(c1ccccc1)c1ccccc1`: the Potency result in [1], in experiment [2], in [3] and in [7] was “inactive” in each case. Besides, the Potency in [4] is 1.55 µM (active); in [5], 3.89 µM (active); in experiment [6], 12.3 µM (active).

Turning to `COc1ncc(F)c2nc(S(=O)(=O)Nc3c(F)cccc3F)nn12`, the Potency result in [1], in experiment [2], in experiment [3], in experiment [4], in experiment [5] and in [7] was “inactive” throughout. In addition, the Potency result in [8] and in experiment [9] was “inactive” throughout. In experiment [6], the Potency is 22.6 µM (active).

With `CS(=O)(=O)c1cc(C(F)(F)F)ccc1C(=O)c1cnoc1C1CC1`, the Potency entry in [1], in experiment [2], in [3], in [4], in experiment [8] and in experiment [9] was “inactive” each time. In addition, the Potency in [5] was 56.4 µM (active); in experiment [6], 1.59 µM (active); in experiment [7] it was 35.6 µM (active).

For the compound `Cc1ncc2n1-c1ccc(Cl)cc1C(c1ccccc1F)=NC2`, the Potency entry in experiment [1], in experiment [2], in [3] and in experiment [4] was “inactive” each time. The Potency in [5] was 15.5 µM (active); in experiment [6] it was 17.4 µM (active).

`O=C(Nc1ccccc1)N(Cc1ccc(Cl)cc1)C1CCCC1`: the Potency result in experiment [1], in experiment [2] and in experiment [3] was “inactive” in each case. The Potency in experiment [4] was 12.6 µM (active); in experiment [5], 7.1 µM (active); in experiment [6], 15.9 µM (active); in experiment [7], 15.9 µM (active); in [8], 38.9 µM (active); in [9] it was 11.2 µM (active).

Regarding `ClCC(Cl)(Cl)Cl`, the Potency entry in [1], in experiment [2], in [3], in experiment [4], in [5] and in experiment [6] was “inactive” throughout. In addition, the Potency result in [7], in experiment [8] and in experiment [9] was “inactive” throughout.

As to `CCNc1nc(NC(C)C)nc(OC)n1`, the Potency entry in [1], in experiment [2], in experiment [3], in experiment [4], in experiment [6] and in experiment [8] was “inactive” throughout. Besides, the Potency in experiment [5] and in [7] was 25.2 µM (active) throughout.

Regarding `CC(C)(C)OC(=O)c1ncn2c1[C@@H]1CCCN1C(=O)c1c(Br)cccc1-2`, the Potency entry in experiment [1], in experiment [2], in experiment [3], in experiment [4], in experiment [5] and in experiment [7] was “inactive” each time. For the same compound, the Potency result in experiment [8] was “inactive”. For the same compound, the Potency in experiment [6] is 7.76 µM (active).

Turning to `N#Cc1ccncc1`, the Potency entry in experiment [1], in experiment [2], in experiment [3], in experiment [4], in [5] and in experiment [6] was “inactive” each time. Moreover, the Potency entry in [7], in [8] and in experiment [9] was “inactive” in each case.
